Data published in PubChem BioAssay (NCI).
About 83,000 compounds went through this panel and 20% of them were active in at least one assay; those are over-represented in the sample as a whole.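 Single-dose data. Exposure time 48 hours. Values below 10 considered active.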 A number with no mark means an inactive call. Active and inactive are the calls of the source.

How the values were obtained:
Experiment in all cases: NCI-60 one-dose screen, 48 h (100 = growth as untreated, 0 = no growth, -100 = all killed)
HCT-15 colon = settings: 10 µM unless noted
HT29 colon = settings: 10 µM unless noted
SNB-75 CNS = settings: 10 µM unless noted
SNB-19 CNS = settings: 10 µM unless noted
U251 CNS = settings: 10 µM unless noted
PC-3 prostate = settings: 10 µM unless noted
SK-MEL-5 melanoma = settings: 10 µM unless noted
LOX IMVI melanoma = settings: 10 µM
SK-MEL-28 melanoma = settings: 10 µM unless noted
SK-MEL-2 melanoma = settings: 10 µM unless noted
EKVX NSCLC = settings: 10 µM unless noted
SN12C renal = settings: 10 µM unless noted
UO-31 renal = settings: 10 µM unless noted
TK-10 renal = settings: 10 µM unless noted
ACHN renal = settings: 10 µM unless noted
A498 renal = settings: 10 µM unless noted
CCRF-CEM leukemia = settings: 10 µM unless noted
CAKI-1 renal = settings: 10 µM unless noted
MOLT-4 leukemia = settings: 10 µM unless noted
UACC-62 melanoma = settings: 10 µM unless noted

SMILES | growth (HCT-15 colon) | growth (HT29 colon) | growth (SNB-75 CNS) | growth (SNB-19 CNS) | growth (U251 CNS) | growth (PC-3 prostate) | growth (SK-MEL-5 melanoma) | growth (LOX IMVI melanoma) | growth (SK-MEL-28 melanoma) | growth (SK-MEL-2 melanoma) | growth (EKVX NSCLC) | growth (SN12C renal) | growth (UO-31 renal) | growth (TK-10 renal) | growth (ACHN renal) | growth (A498 renal) | growth (CCRF-CEM leukemia) | growth (CAKI-1 renal) | growth (MOLT-4 leukemia) | growth (UACC-62 melanoma)
Cc1cc(C(=O)c2ccccc2)cc(C)c1O | 96.4% | 113% | 87.8% | 120% | 98.1% | 93.5% | 104% | 92.1% | 115% | 118% | 112% | 106% | 84% | 123% | 99.8% | 98% | -22.1% (active) |  |  | 
O=C(NCc1ccccc1)c1cccc([N+](=O)[O-])c1 | 104% | 97.8% | 101% | 95.1% | 89.1% | 88.9% | 103% | 105% | 114% | 104% | 102% | 104% | 70.1% | 99.6% | 102% | 82.3% |  | 102% | 102% | 
OCCc1ccc(Cl)cc1 | 102% | 99.9% | 86.5% | 96.5% | 92.3% | 95.5% | 103% | 100% | 108% | 99.3% | 97.9% | 94.9% | 90.5% | 94.7% |  | 106% | 96.9% | 92.7% | 109% | 
CCCCCCCCCCCCCC/C=C\C(CC(=O)O)C(=O)O (centres undefined) | 107% | 103% | 90.1% | 103% | 107% | 96.2% | 104% | 110% | 108% | 110% | 140% | 100% | 95.9% | 111% | 110% | 95.2% | 4.62% (active) | 129% | 115% | 
NS(=O)(=O)c1cc(=O)[nH]c(=O)[nH]1 | 111% | 108% | 93.1% | 106% | 98% | 120% | 107% | 93.4% | 110% |  | 112% | 108% | 100% | 113% | 104% | 190% | 103% | 111% | 148% | 
COc1cc(N)c2ncccc2c1Cl | 90.5% | 91.1% | 99.8% | 98.8% | 101% | 93.3% | 96.4% | 104% | 121% | 96.7% | 84.3% | 91.5% | 78.4% | 93.6% | 91.2% | 97.1% |  | 95.8% | 93.3% | 
Nc1ccn(C2CC(N)C(CO)O2)c(=O)n1 (centres undefined) | 71.4% | 81.3% | 77.6% | 68.2% | 80.9% | 74.8% | 83.6% | 75.4% | 118% | 122% | 100% | 67.4% | 72.6% | 99.4% | 20.1% | 100% |  | 42.3% | 31% | 
CN1CCCN(C(c2ccccc2)c2ccc(Br)cc2)CC1 (centres undefined) | 63.8% | 39.1% | 38.5% | 99.6% | 71.1% | 61.4% | 60.3% | 69.7% | 64.9% | 113% | 66.9% | 65.4% | 60.5% | 61.4% | 50.6% | 74.2% | 96.6% |  | 55.5% | 
CCN(Cc1ccc(Cl)c(Cl)c1)c1ccc2nc(N)nc(N)c2c1C | -82.1% (active) | -79.1% (active) | -94.7% (active) | -97.4% (active) | -92% (active) | -62.2% (active) | -98.2% (active) | -87.5% (active) | -95.4% (active) | -78% (active) | -56.8% (active) | -75.6% (active) | -82.7% (active) | -84.3% (active) |  | -78.2% (active) | -5.59% (active) | -67% (active) | -59.5% (active) | 
CCCCOC(=O)c1ccc(NC(=O)CCl)cc1 | 14.9% | 12.8% | 68.9% | 62.6% | 4.55% (active) | 51.7% | 58.7% | -43.4% (active) | 102% | 62.3% | 86% | 18.3% | 57.9% | 92% | -17.1% (active) | 99.2% | -15% (active) |  | 0.49% (active) | 
C=C(C)COc1ccc(C(C)(C)C)cc1 | 108% | 99.2% | 94% | 103% | 88.5% | 96.9% | 104% | 101% | 108% | 101% | 98.9% | 103% |  | 97.1% | 105% | 105% | 103% |  | 111% | 
COc1c(CNC(=O)CCl)cc2[nH]c(C)cc2c1CNC(=O)CCl | 70.5% | 38.3% | 69.6% | 83.5% | 10.3% | 67.9% | 44.1% | 34% | 63.2% | 54.9% | 65.1% | 53.7% | 60.7% | 74.1% | 37.3% | 84.4% | 25.6% |  |  | 
CC(C)N1CC(=O)N2CSCC2C1=O (centres undefined) | 105% | 119% | 99.3% | 121% | 105% |  | 104% | 98.9% | 111% | 115% | 105% | 107% | 96.5% | 109% | 109% | 123% | 107% | 100% | 111% | 104%
COc1ccc(C)cc1NC(=O)SC(C)C | 102% [100 µM] | 104% [100 µM] | 82.4% [100 µM] | 99% [100 µM] | 104% [100 µM] | 96.7% [100 µM] | 96.3% [100 µM] |  | 102% [100 µM] | 102% [100 µM] | 102% [100 µM] | 96.6% [100 µM] | 82.9% [100 µM] | 128% [100 µM] | 100% [100 µM] | 92.3% [100 µM] | 106% [100 µM] | 95.5% [100 µM] | 106% [100 µM] | 
Cc1cc2c(C(C)C)c(O)c(O)c(C=Nc3ccccc3[N+](=O)[O-])c2c(O)c1-c1c(C)cc2c(C(C)C)c(O)c(O)c(C=Nc3ccccc3[N+](=O)[O-])c2c1O | 80.2% | 93% | 78% | 43.9% | 54.2% |  | 96.2% | 81.3% | 98.3% | 96.6% | 60.7% | 84.9% | 84% | 84.2% | 83.3% | 101% | 35% | 88% | 26.2% | 96.5%
CCOc1ccc2c(c1)c(C)cc(C)[n+]2CC | 112% | 81.8% | 71.2% | 64.8% | 45.7% |  | 78.3% | 73.8% | 102% | 97.9% | 35.9% | 64.6% | 65.9% | 97% | 94.1% | 88.9% | 71.2% | 86.2% | 64.6% | 92.8%
NC(CSSCC(N)C(=O)O)C(=O)O (centres undefined) | 34.5% | 5.05% (active) | -3.17% (active) | -6.03% (active) | 27% | 27.3% |  | 18.2% | 18.5% | -8.58% (active) | 21.9% | -11.2% (active) | 13.9% | 20.4% | -37.8% (active) | -7.36% (active) | -10.1% (active) | 11.4% |  | -19.3% (active)
C/C=C/C1OCC(CC)C(CCC)O1 (centres undefined) | 111% | 105% | 90.2% | 99.7% | 104% | 98.9% |  | 113% | 112% | 102% | 105% | 99.5% | 81.1% | 101% | 110% | 91.7% | 85.4% | 99.9% | 94% | 
Oc1cccnc1CN1CCCC1 | 95.3% | 108% | 96.1% | 104% | 94.8% |  | 99.8% | 96.6% | 107% | 108% | 106% | 97.6% | 92.1% | 111% | 105% | 108% | 101% | 97% | 94.2% | 102%
